Measured values from paper PMC4336329 (PLoS ONE, 2015).
Hit rate of the full screen: of about 310,000 compounds, about 14,000 (4.5%) showed an effect of 50% or more. Effects have a minus sign here. The list comes from a sample in which strong results are over-represented; it also holds similar structures and randomly drawn compounds.

The compounds below were run against human ether-à-go-go-related gene (hERG) potassium channel (human, UniProt Q12809) (assay: primary screen, population patch clamp on CHO cells stably expressing hERG; higher = less effect of the substance).
human ether-à-go-go-related gene (hERG) potassium channel, sequence (Q12809 whole entry, looked up): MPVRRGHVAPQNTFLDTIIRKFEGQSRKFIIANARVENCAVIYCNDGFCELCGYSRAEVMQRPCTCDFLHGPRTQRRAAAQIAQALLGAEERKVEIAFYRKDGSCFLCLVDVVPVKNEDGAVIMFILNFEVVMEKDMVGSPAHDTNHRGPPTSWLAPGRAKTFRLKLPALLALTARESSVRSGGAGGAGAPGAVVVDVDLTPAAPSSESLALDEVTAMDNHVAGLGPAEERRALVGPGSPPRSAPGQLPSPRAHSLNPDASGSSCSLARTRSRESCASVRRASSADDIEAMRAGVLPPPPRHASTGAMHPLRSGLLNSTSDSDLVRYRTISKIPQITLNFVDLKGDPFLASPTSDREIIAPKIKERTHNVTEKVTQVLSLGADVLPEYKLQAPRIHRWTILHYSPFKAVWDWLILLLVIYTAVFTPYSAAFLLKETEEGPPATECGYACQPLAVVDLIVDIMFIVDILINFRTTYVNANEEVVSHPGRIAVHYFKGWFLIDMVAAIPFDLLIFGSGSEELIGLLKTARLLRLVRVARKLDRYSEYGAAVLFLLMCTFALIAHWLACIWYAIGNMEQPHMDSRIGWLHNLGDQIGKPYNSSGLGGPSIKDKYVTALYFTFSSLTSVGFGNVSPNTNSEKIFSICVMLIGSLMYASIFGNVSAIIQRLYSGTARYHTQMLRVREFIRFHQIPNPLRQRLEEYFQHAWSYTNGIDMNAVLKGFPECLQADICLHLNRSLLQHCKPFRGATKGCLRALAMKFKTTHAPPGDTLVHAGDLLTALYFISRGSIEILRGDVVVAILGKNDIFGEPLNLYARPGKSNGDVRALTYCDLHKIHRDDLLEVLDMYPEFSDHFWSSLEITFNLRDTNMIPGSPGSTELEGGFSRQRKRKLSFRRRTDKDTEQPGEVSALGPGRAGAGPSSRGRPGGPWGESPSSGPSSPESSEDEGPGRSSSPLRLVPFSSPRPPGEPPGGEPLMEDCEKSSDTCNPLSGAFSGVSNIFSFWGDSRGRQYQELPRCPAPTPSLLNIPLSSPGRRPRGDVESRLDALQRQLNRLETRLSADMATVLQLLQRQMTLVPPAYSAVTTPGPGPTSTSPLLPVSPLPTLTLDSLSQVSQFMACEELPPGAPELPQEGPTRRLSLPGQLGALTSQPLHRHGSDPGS
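Note: peak tail current of the secondary pulse compared with the same well before compound.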

In order of rising “hERG current change (%, negative = inhibition) at 10uM” value:
1. COc1ccc(S(=O)(=O)N(C)c2ccc(C(=O)NC3CCCC3)cc2)cc1  -83.7%
2. Cc1ccc(Nc2c3c(nc4ccccc24)CCC3)cc1.Cl  -78.8%
3. COc1cccc(CCN2CCC(CNS(=O)(=O)c3cc(-c4cc(C)no4)ccc3C)CC2)c1  -77.2%
4. Cl.c1ccc(Nc2c3c(nc4ccccc24)CCC3)cc1  -76.2%
5. COc1cccc(CCN2CCC(CNS(=O)(=O)c3cc(-c4cc(C)no4)ccc3OC)CC2)c1  -74.9%
6. Cc1cccc(Nc2c3c(nc4ccccc24)CCC3)c1.Cl  -71.5%
7. COc1ccc(Nc2c3c(nc4ccccc24)CCC3)cc1.Cl  -70.9%
8. COc1ccc(Nc2c3ccccc3nc3ccccc23)cc1  -69.6%
9. Cl.Fc1cccc(Nc2c3c(nc4ccccc24)CCC3)c1  -68.2%
10. Fc1ccc(Nc2c3c(nc4ccccc24)CCC3)cc1  -64.3%
11. C=CCNC(=O)c1ccc(CN(c2ccc(OCC)cc2)S(=O)(=O)c2ccc(C)cc2)cc1  -62%
12. C=CCNC(=O)c1ccc(N(C)S(=O)(=O)c2ccc(OC)cc2)cc1  -57.4%
13. CC(=O)Nc1ccc(Nc2c3ccccc3nc3ccccc23)cc1  -55.7%
14. CCOc1ccc(Nc2c3ccccc3nc3ccccc23)cc1  -42.4%
15. COc1ccc(-c2cc(C)no2)cc1S(=O)(=O)NCc1cccc(C)c1  -41.5%
16. C=CCNC(=O)c1ccc(N(Cc2ccc(Cl)cc2)S(C)(=O)=O)cc1  -33.5%
17. CN(C)CCNC(=O)c1ccc2c(c1)N(Cc1ccc(F)cc1)CCS2  -32.8%
18. COc1ccc(OCC(=O)N2CCN(S(=O)(=O)c3ccccc3[N+](=O)[O-])CC2)cc1  -31.2%
19. CC(=O)Nc1ccc(Nc2cc(C)c3ccccc3n2)cc1  -27.4%
20. Cc1ccnc(SC2CC(=O)N(c3ccc([N+](=O)[O-])cc3)C2=O)n1 (stereo not shown)  -26.8%
21. O=C(CCCCCl)Nc1c2c(nc3ccccc13)CCC2  -23.6%
22. Cc1cc(-c2ccc(C)c(S(=O)(=O)NCc3cccc(Br)c3)c2)on1  -22.2%
23. O=C(NCc1ccc(F)cc1)c1c2c(nc3ccccc13)CCC2  -21.1%
24. COCCCNC(=O)c1ccc(N(C)S(=O)(=O)c2ccc(OC)cc2)cc1  -20.6%
25. Cl.Nc1nc(Nc2cccc(F)c2)nc2ccccc12  -19.3%
26. CCc1noc(C)c1C(=O)OC(C)C(=O)NCc1ccc(OC)cc1 (stereo not shown)  -15.3%
27. Cc1ccc(C)c(NC(=O)COC(=O)c2cccc3c2C(=O)c2ccccc2C3=O)c1  -14.2%
28. Cc1cc(-c2ccc(C)c(S(=O)(=O)NCCN3CCC(C)CC3)c2)on1  -12.8%
29. CN(Cc1ccccc1)S(=O)(=O)c1ccc(N2CCCC2=O)cc1  -12.7%
30. COc1ccc(S(=O)(=O)N(C)c2ccc(C(=O)NC3CC3)cc2)cc1  -12.6%
31. CCOc1ccc(N(Cc2ccc(C(=O)O)cc2)S(=O)(=O)c2ccc(C)cc2)cc1  -12.5%
32. C=CCNC(=O)c1ccc(OC)cc1  -12%
33. CCOC(=O)c1ccc(N2C(=O)CC(C3CCCO3)C2=O)cc1 (stereo not shown)  -11.2%
34. COc1ccc(N(C)S(=O)(=O)c2cccc(C(=O)NC3CCCC3)c2)cc1  -9.64%
35. CN(c1cccc2cccnc12)S(=O)(=O)c1ccccc1  -8.43%
36. COc1cccc(CNS(=O)(=O)c2cc(-c3cc(C)no3)ccc2C(C)C)c1  -7.33%
37. COc1cc(/C=C2\SC(N3CCC(C)CC3)=NC2=O)ccc1O  -5.99%
38. Cc1cccc(Nc2ncnc3ccccc23)c1.Cl  -5.93%
39. COc1ccc(Nc2nc(-c3ccccc3)c3ccccc3n2)cc1  -5.22%
40. Cl.O=C(O)c1ccc(Nc2c3ccccc3nc3ccccc23)cc1  -2.61%
41. COc1ccc(CNC(=O)c2ccc3c(c2)N(C)CCS3)cc1  -2.44%
42. O=[N+]([O-])c1ccc(Cl)cc1NCCCN1CCOCC1  0.725%
43. O=C(Nc1cc(=O)[nH]c2ncnn12)c1ccccc1Cl  1.15%
44. O=c1c2ccccc2nc(/C=C/c2ccc(Br)cc2)n1CCO  2.81%
45. Cc1ccc(NC(=O)c2c3c(nc4ccccc24)CCC3)cc1  2.86%
46. COCCNC(=O)/C(C#N)=C/c1c(N2CCN(c3ccccc3)CC2)nc2c(C)cccn2c1=O  5.92%
47. COc1ccc(-n2c(C)cc(C(=O)COC(=O)c3cc(NC(=O)c4cccs4)c(OC)c(OC)c3)c2C)cc1  6.03%
48. CCOC(=O)C1CCN(C(=O)Nc2ccc3oc(C)nc3c2)CC1  7.35%
49. COc1ccc(NC(=O)c2c3c(nc4ccccc24)CCC3)cc1  10.1%
50. COC(=O)c1ccc(CN2C(=O)NC3(CCCCC3)C2=O)cc1  11.2%
51. COc1cc(NC(=O)c2c3c(nc4ccccc24)CCC3)cc(OC)c1  11.3%
52. COc1cccc(NC(=O)CCCOc2cc(=O)n(C)c3ccccc23)c1  12.6%
53. O=C(NCc1ccc2c(c1)CCO2)Nc1cccc(C(F)(F)F)c1  12.6%
54. N/C(=N\OC(=O)c1cccnc1)c1ccc(Cl)cc1Cl  12.7%
55. COc1ccc(-c2csc3nc(-c4ccccc4)oc(=O)c23)cc1OC  14.3%
56. Fc1cccc(Nc2nc(-c3ccncc3)nc3ccccc23)c1  15.4%
57. Cc1ccc(-n2c(SCC(=O)N3CCCCC3)nc(O)cc2=O)cc1  16.1%
58. COc1ccc(-n2c(=O)[nH]cc(C(=O)N3CCc4ccccc43)c2=O)cc1  16.2%
